This is an account of results in PubChem BioAssay.

Test [1] is described as follows: inhibitors of TNFa-induced NFkB p65 translocation, primary screen, imaging, HUVEC, MLSMR starter and 10KST1 sets (AID 438;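 active = inhibition above 20% together with a positive visual image hit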;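 also: compound added about 3h40 before a 20 min TNFalpha stimulation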;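 as to inhibition: signal is the nuclear over cytoplasmic p65 intensity ratio per well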). The following applies: HUVEC TNFa-induced p65 nuclear translocation; cell count: measured here: nuclei count (cytotoxicity indicator), at 2.08 µM; inhibition: at 2 µM, stronger effect = higher value, 0% TNFa-plus-vehicle, 100% no-TNFa wells.
Test [2] can be described thus: inhibitors of mutant huntingtin aggregation, primary screen, imaging, exon1htt(103Q)mCFP cells, high-content imaging (AID 483;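 active = visual image review flags a hit and inhibition of aggregation exceeds 20%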;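 also: compound exposure lasted 3 days before fixation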;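 as to nuclei count: percent of the per-plate median nuclei count of sample wells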). The following applies: exon1htt(103Q)mCFP cell line, aggregate imaging, at 2 µM; inhibition of aggregation: stronger effect = higher value; nuclei count: measured here: cell count, toxicity.
Test [3] can be described thus: inhibitors of E-selectin induction by TNFa, primary screen, imaging, HUVEC, immunofluorescence, MLSMR starter and 10KST1 sets (AID 487;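 active = visually confirmed hit in the image check and inhibition above 20%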;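 as to inhibition: signal is fraction of cell area covered by stained E-selectin grains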;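 as to nuclei count: 100% = median nuclei count of all wells on the same plate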). The following applies: HUVEC TNFalpha-induced E-selectin immunofluorescence imaging, at 2 µM; inhibition: stronger effect = higher value; nuclei count: measured here: cell number, toxicity.
Test [4] is described as follows: DUSP6 inhibitors restoring Erk phosphorylation by chemical complementation, primary imaging in DUSP6-transfected HeLa (AID 609;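 active = compounds giving at least 50% inhibition in the cell-based MKP-3 phosphatase rescue imaging test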;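 as to inhibition: phospho-Erk level distribution per well compared with pooled transfected vehicle control wells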). The following applies: HeLa MKP-3 transfected, phospho-Erk imaging KS statistic, at 10 µM, cells stimulated with TPA for 15 min.
Test [5] concerns the target Dual specificity protein phosphatase 6 (Homo sapiens) (UniProt Q16828). Described as above. The following applies: HeLa MKP-3 transfected, phospho-Erk imaging KS statistic; at 10 µM; stronger effect = higher value; cells stimulated with TPA for 15 min.
The target of test [6] is Voltage-gated potassium channel subunit beta-2 (Rattus norvegicus) (UniProt P62483). Kind of test: KvBeta enzyme negative modulators, primary screen, biochemical, NADPH fluorescence (AID 622;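 active = fluorescence slope higher than the sample average by over 3 SD, cut at about -0.22 in these data, passing the limit was not always enough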;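 also: slope of raw intensity against log time taken from 70 to 1610 s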). The following applies: recombinant KvBeta, 4-cyanobenzaldehyde reduction, at 10 µM, stronger effect = higher value.
Voltage-gated potassium channel subunit beta-2 (Rattus norvegicus), sequence (P62483 whole entry, looked up): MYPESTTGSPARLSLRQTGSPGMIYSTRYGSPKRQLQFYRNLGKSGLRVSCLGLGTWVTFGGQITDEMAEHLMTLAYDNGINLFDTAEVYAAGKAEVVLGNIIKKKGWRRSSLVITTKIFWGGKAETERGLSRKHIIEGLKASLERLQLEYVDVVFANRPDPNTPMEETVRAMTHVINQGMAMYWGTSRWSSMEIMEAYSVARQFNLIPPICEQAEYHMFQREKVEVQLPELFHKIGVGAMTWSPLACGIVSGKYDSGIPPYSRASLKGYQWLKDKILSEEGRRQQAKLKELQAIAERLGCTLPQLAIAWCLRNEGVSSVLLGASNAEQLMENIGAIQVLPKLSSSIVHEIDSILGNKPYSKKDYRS
Test [7] has the same target. The test is described as follows: KvBeta positive modulators, primary screen, biochemical, NADPH fluorescence (AID 623;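 active = NADPH fluorescence slope more negative than the mean of all samples by about 3 SD, 99.7% confidence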;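 also: fluorescence intensity change per second fitted from 20 to 320 s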). The following applies: Recombinant KvBeta, NADPH fluorescence decrease slope, 10 min; at 10 µM; stronger effect = lower value.
Test [8] has as its target Alpha-2C adrenergic receptor (Homo sapiens) (UniProt P18825). Kind of test: modulators of alpha2C/GIRK thallium flux, primary screen, cell-based, HEK293 alpha2C/GIRK1/2 (AID 624;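 active = fluorescence slope after compound addition differing from the mean of all screened samples at 99.7% confidence, in either direction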;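 also: slope of fluorescence ratio to pre-addition baseline per second over 15 to 24 s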). The following applies: thallium flux BTC fluorescence, at 10 µM, actives lie on both sides.
A short description of test [9]: inhibitors of larval lipid processing in zebrafish, primary screen, whole organism, PED6 fluorescence, gall bladder and intestine (AID 686;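 active = a full or partial loss of lipid-probe fluorescence in the fish gall bladder, intestine or both, judged by eye; inactive = no fluorescence loss, or compound toxic to the fish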;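 also: larvae 5 to 7 days old with five fish per well; signal comes from phospholipase A2 cleavage of quenched PED6 carried via bile; overnight exposure to compound and PED6 before scoring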). The following applies: Zebrafish larvae PED6 lipid processing, fluorescence scoring; screened at 20 µM (by protocol).
Test [10] is described as follows: inhibitors of Chlamydomonas gravitaxis, primary screen, whole organism, Chlamydomonas reinhardtii, WT vs cilia-less mutant, absorbance, 96-well (AID 463189;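 active = inhibition at or above 50% relative to wild type and mutant plate controls; inactive = inhibition below 50%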;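 also: 0% = wild type cc124 cells in DMSO and 100% = ciliumless bld1 mutant cells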). The following applies: OD600 absorbance, 2 days, at 10 µM, stronger effect = higher value.
Test [11] in a line: inhibitors of Sendai virus-induced IRF3 signaling, primary screen, TLR/RLR signaling modifier project, cell-based, Sendai virus stimulus, luciferase, 10K MLSCN set (AID 602276;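 active = inhibition at or above 50% at 10 µM; inactive = inhibition below 50%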;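 also: firefly luciferase from ISG56 promoter only with Renilla not read in this screen; 0% = Sendai virus plus DMSO and 100% = medium plus DMSO without virus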). The following applies: HEK293 RL24 IRF3 luciferase reporter, at 10 µM, stronger effect = higher value. On the technique in general: In a reporter assay the amount or activity of a reporter protein is the signal.
Test [12] can be described thus: inhibitors of poly I:C-induced TLR3 signaling, primary screen, cell-based, poly I:C stimulus, luciferase, 10K MLSCN set (AID 602277). The following applies: HEK293-TLR3 RL24 IRF3 luciferase reporter, at 10 µM, stronger effect = higher value.
Where [13] appears, read: measured here: cell density z-score.
Setting [14] is: measured here: nuclear c-Myc green intensity z-score.
[15] abbreviates: measured here: nuclear pErk red intensity z-score, stronger effect = higher value.

The structures appear in SMILES notation. Activity calls are given as the source filed them.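 The calls were made as follows, unless noted: active = inhibition of the reporter signal at or above 50%; inactive = inhibition below 50%.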

Dual specificity protein phosphatase 6 (Homo sapiens), sequence (Q16828 whole entry, looked up): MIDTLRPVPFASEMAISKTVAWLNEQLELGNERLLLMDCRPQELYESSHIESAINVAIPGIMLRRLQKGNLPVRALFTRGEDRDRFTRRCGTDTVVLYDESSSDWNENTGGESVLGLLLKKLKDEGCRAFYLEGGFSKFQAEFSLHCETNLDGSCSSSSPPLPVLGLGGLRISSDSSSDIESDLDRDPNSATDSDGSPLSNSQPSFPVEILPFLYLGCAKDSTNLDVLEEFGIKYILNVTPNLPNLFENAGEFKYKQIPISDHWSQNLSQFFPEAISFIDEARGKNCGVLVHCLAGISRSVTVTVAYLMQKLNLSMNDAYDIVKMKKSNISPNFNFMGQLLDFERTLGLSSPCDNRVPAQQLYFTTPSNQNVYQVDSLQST
Alpha-2C adrenergic receptor (Homo sapiens), sequence (P18825 whole entry, looked up): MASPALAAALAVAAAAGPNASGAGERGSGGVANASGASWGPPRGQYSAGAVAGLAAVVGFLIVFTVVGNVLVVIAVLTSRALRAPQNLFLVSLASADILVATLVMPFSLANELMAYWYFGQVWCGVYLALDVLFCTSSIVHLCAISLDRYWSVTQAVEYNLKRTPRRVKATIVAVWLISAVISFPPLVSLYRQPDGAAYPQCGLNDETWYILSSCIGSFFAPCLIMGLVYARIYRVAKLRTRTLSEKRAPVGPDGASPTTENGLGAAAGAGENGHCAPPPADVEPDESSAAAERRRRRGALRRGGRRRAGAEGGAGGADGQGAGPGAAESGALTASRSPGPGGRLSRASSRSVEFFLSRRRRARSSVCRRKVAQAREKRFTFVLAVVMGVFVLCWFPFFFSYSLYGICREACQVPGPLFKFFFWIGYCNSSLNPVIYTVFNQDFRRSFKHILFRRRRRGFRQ

Usually inhibition stands for the change of the read-out against control, counted positive when it falls. In the case of `Cn1ncc2c(Nc3ccccc3Br)ncnc21`, the cell count in test [1] stood at 339. The inhibition in test [1] was -21% (inactive); in test [3], -72.4% (inactive); in test [5], 14% (inactive); in [10], 13.6% (inactive); in [11] it was 2.79% (inactive); in test [12] it was -6.76% (inactive). In test [2], the inhibition of aggregation was 21.2% (inactive). Besides, the nuclei count in test [2] came out at 99.3%; in [3], 128%. For the same compound, the values for the z-score in test [4] (setting [13]), in test [4] (setting [14]) and in test [4] (setting [15]) were 0.246, -0.649 and -0.252, respectively. Also, the fluorescence slope in test [6] was -0.443 (inactive). Also, the NADPH fluorescence slope in [7] was -2.6e-05 (inactive). Besides, the slope in test [8] was 0.00658 (inactive). Besides, the outcome in [9] was inactive.
With `COc1cc(/C=C/C(=O)CC(=O)/C=C/c2ccc(O)c(OC)c2)ccc1O`, the cell count in test [1] was 581. Besides, the inhibition is -5.9% (inactive) in [1]; -31.2% (inactive) in test [3]; -8.38% (inactive) in test [5]; 102% (active) in test [10]; 7.07% (inactive) in test [11]; 6.1% (inactive) in [12]. For the same compound, the inhibition of aggregation in test [2] is -6.4% (inactive). The nuclei count was 105% in test [2] and 119% in test [3]. Moreover, the z-score in [4] (setting [13]) was -0.124; in test [4] (setting [14]), 0.198; in test [4] (setting [15]), 0.203. The fluorescence slope in [6] was -0.185 (active). The NADPH fluorescence slope in [7] is -1.1e-05 (inactive). For the same compound, the slope in [8] is 0.0285 (active). Further, the compound was classed as inactive in test [9].
As for `COc1ccc(NS(=O)(=O)c2ccc(N)cc2)nn1`, the cell count in [1] stood at 634. Also, the inhibition in [1] was -10.4% (inactive); in test [3] it was -67.7% (inactive); in test [5], 3.45% (inactive); in test [10], 15% (inactive); in test [11] it was 15.8% (inactive); in test [12], 27.8% (inactive). Moreover, the inhibition of aggregation in test [2] is -19.4% (inactive). For the same compound, the nuclei count was 99.2% in test [2] and 114% in test [3]. The z-score in [4] (setting [13]) is -2.14; in [4] (setting [14]) it was -1.5; in test [4] (setting [15]), 2.96. In addition, the fluorescence slope in [6] is -0.412 (inactive). Further, the NADPH fluorescence slope in [7] was 5.7e-06 (inactive). In test [8], the slope was 0.00455 (inactive). Moreover, the call in test [9] was inactive.
`CO[C@H]1C[C@@H]2CC[C@@H](C)[C@@](O)(O2)C(=O)C(=O)N2CCCC[C@H]2C(=O)O[C@H]([C@H](C)C[C@@H]2CC[C@@H](O)[C@H](OC)C2)CC(=O)[C@H](C)C=C(C)[C@@H](O)[C@@H](OC)C(=O)[C@H](C)C[C@H](C)C=CC=CC=C1C`: the cell count in test [1] stood at 629. In addition, the inhibition was -23.5% (inactive) in test [1]; -63% (inactive) in [3]; 19.2% (inactive) in [5]; 44.3% (inactive) in [10]; 21.8% (inactive) in [11]; 43.8% (inactive) in test [12]. Also, the inhibition of aggregation in test [2] was 3.4% (inactive). The nuclei count came out at 97% in test [2] and 106% in [3]. For the same compound, the z-score came out at 0.947 in [4] (setting [13]), 0.453 in [4] (setting [14]) and 0.871 in test [4] (setting [15]). Further, the fluorescence slope in test [6] is -0.462 (inactive). For the same compound, the NADPH fluorescence slope in test [7] was -3.4e-05 (inactive). For the same compound, in test [8], the slope is 0.00536 (inactive). The outcome in test [9] was inactive.
With `CC(=O)NS(=O)(=O)c1ccc(N)cc1`, the cell count in test [1] came out at 651. Further, the inhibition in [1] was 7.7% (inactive); in test [3], -106% (inactive); in test [5] it was 14.6% (inactive); in test [10], 46.5% (inactive); in [11] it was 11.7% (inactive); in test [12], 26.8% (inactive). For the same compound, the inhibition of aggregation in [2] was 12.5% (inactive). Also, the nuclei count in [2] amounted to 97.6%; in [3], 120%. The z-score in test [4] (setting [13]) is -1.23; in test [4] (setting [14]), 1.33; in test [4] (setting [15]), -0.291. In addition, in test [6], the fluorescence slope is -0.508 (inactive). In test [7], the NADPH fluorescence slope is -4.5e-05 (inactive). In addition, in test [8], the slope was 0.00641 (inactive). Also, the result in test [9] was inactive.
For the compound `CC(C)(C)OC(=O)N1CC=C2C(C#N)=C(N)C(C#N)(C#N)[C@H](c3cccnc3)[C@H]2C1`, the cell count in test [1] amounted to 461. The inhibition in test [1] was -13.5% (inactive); in test [3], 28.8% (inactive); in test [5] it was -0.624% (inactive); in test [10], 2.34% (inactive); in [11], 11.2% (inactive); in [12] it was 10.3% (inactive). Also, the inhibition of aggregation in test [2] was 45.1% (active). The values for the nuclei count in test [2] and in [3] were 70.7% and 112%, respectively. For the same compound, the z-score in [4] (setting [13]) is -1.09; in [4] (setting [14]), -0.413; in test [4] (setting [15]) it was 0.348. The fluorescence slope in test [6] is -0.387 (inactive). Besides, in test [7], the NADPH fluorescence slope was -4.5e-05 (inactive). Further, the slope in test [8] was 0.00436 (inactive). Also, in [9], the compound was called inactive.
In the case of `CCCSc1ccc2nc(NC(=O)OC)[nH]c2c1`, the cell count in test [1] turned out to be 574. Further, the inhibition was 3% (inactive) in test [1]; -115% (inactive) in test [3]; -5.24% (inactive) in [5]; -13.8% (inactive) in test [10]; 26.9% (inactive) in test [11]; -19.4% (inactive) in test [12]. In addition, the inhibition of aggregation in test [2] is -22.3% (inactive). For the same compound, the nuclei count amounted to 15.7% in test [2] and 123% in test [3]. Further, the z-score in test [4] (setting [13]) amounted to 0.0938; in test [4] (setting [14]) it was 0.921; in test [4] (setting [15]) it was 0.811. For the same compound, in test [6], the fluorescence slope is -0.486 (inactive). For the same compound, the NADPH fluorescence slope in [7] was -8.1e-05 (inactive). Also, the slope in test [8] is 0.00562 (inactive). The compound was called inactive in test [9].
Consider `CCOC(=O)c1ccc(-n2c(=O)[nH]c3ccccc3c2=O)cc1`, for which, in test [1], the cell count turned out to be 443. The inhibition in test [1] was -3.4% (inactive); in test [3] it was -140% (inactive); in test [5], 11.4% (inactive); in test [10], 9.26% (inactive); in [11], -16.9% (inactive); in test [12] it was -29.3% (inactive). Further, the inhibition of aggregation in [2] is 7.1% (inactive). For the same compound, the nuclei count in [2] is 80%; in test [3] it was 136%. In addition, the z-score in [4] (setting [13]) is -0.719; in test [4] (setting [14]) it was -0.246; in [4] (setting [15]), 0.316. Further, in [6], the fluorescence slope is -0.415 (inactive). The NADPH fluorescence slope in test [7] was -5.7e-05 (inactive). The slope in test [8] was 0.00476 (inactive). For the same compound, the call in test [9] was inactive.
Turning to `Cc1nnc2n(Cc3ccccc3)c(=O)c3c4c(sc3n12)COC(C(C)C)C4` (stereo not given), the cell count in test [1] was 511. Further, the inhibition in [1] was 9.8% (inactive); in test [3], -54.8% (inactive); in [5], -1.12% (inactive); in test [10], 146% (active); in test [11], 11.6% (inactive); in test [12] it was 3.4% (inactive). The inhibition of aggregation in test [2] is 29.9% (inactive). Moreover, the nuclei count in [2] came out at 80.8%; in test [3] it was 118%. Further, the z-score in [4] (setting [13]) was 0.665; in [4] (setting [14]), -0.394; in test [4] (setting [15]), -1.52. Besides, the fluorescence slope in test [6] was -0.46 (inactive). In addition, the NADPH fluorescence slope in test [7] is -0.000365 (inactive). Besides, in test [8], the slope is 0.00653 (inactive). In test [9], the call was inactive.
On to `CC(C)(S)[C@@H](N)C(=O)O`, for which the cell count in test [1] was found to be 657. Further, the inhibition in test [1] is -4.4% (inactive); in test [3], -120% (inactive); in test [5], 3.45% (inactive); in [10] it was -3.9% (inactive); in [11], 22.7% (inactive); in [12], 43.2% (inactive). Also, the inhibition of aggregation in [2] is -5.6% (inactive). Besides, the nuclei count in [2] was found to be 105%; in test [3] it was 138%. The z-score in [4] (setting [13]) is 1.21; in test [4] (setting [14]), -0.53; in test [4] (setting [15]), -0.44. Besides, in [6], the fluorescence slope is -0.482 (inactive). For the same compound, the NADPH fluorescence slope in [7] is -4.6e-05 (inactive). Besides, in test [8], the slope was 0.00423 (inactive). Moreover, the call in [9] was inactive.
